The source made the active and inactive calls. No stated cut-off is given here; in the data, active means fold change mostly below about -2 (no sharp cut-off); inactive means mostly above about -1.8.
Assay: modulation of TERT promoter-driven luciferase – cell-based, luciferase reporter, human, primary screen (AID 1259240)
Conditions: A2780 TERT promoter luciferase reporter, 16 h; at 20 µM, fold versus average of vehicle-only wells

Fold change, inactive:
CCN1CCCC1CNC(=O)CN1C(=O)COc2ccc(S(=O)(=O)N3CCC(C)CC3)cc21 (stereo not given) 1.28, CC(C)OCCCNc1nc(-c2ccccc2)nc2ccccc12 -1.24, CSc1ccc(-c2nc3sccn3c2Nc2ccccc2)cc1 -1.05, COc1ccccc1Nc1nc(N)nc(CSc2ncccn2)n1 -1.15, Cc1cc(NC(=O)CSc2ncnc3ccccc23)no1 1.35, Cc1nc2sc3c(NC4CCCCC4)ncnc3c2c2c1COC(C)(C)C2 -1.55, CC1CCC[C@@H](C)N1C(=O)Cc1ccc(NC2=NC3CS(=O)(=O)CC3S2)cc1 (stereo not given in full) -1.64, CN1CCN(C(=O)c2cc3c(=O)[nH]c4ccccc4c3n2C)CC1 -1.19, C=CCNc1nc2c(c(=O)[nH]c(=O)n2C)n1CCOc1ccccc1 -1.07, Cc1cc(NC(=O)CSCc2nc(-c3cccc(F)c3)oc2C)no1 1.06, c1cnc2c(SCc3cn4ccccc4n3)cccc2c1 -1.15, O=C(NCCCN1CCCCC1)C1CCC(CNS(=O)(=O)c2cccc3nsnc23)CC1 (stereo not given) -1.15, O=C(Cn1ncc2c3ccccc3n(Cc3ccc(Cl)cc3)c2c1=O)NC1CC1 -1.11, COC(=O)C1Cc2cc(OC)c(OC)cc2C(Cc2ccc(OC)c(OC)c2)=N1 (stereo not given) -1.78, CCCc1cc(C(=O)Nc2c(C)n(C)n(-c3ccccc3)c2=O)no1 -1.12, Cc1noc(C(=O)Nc2sc3c(c2C#N)CCC3)c1Cl 1.31, COc1ccc(OC)c(NC(=O)CSc2nc(-c3cccs3)nc3c2c(=O)n(C)c(=O)n3C)c1 1.71, COC(=O)c1sc2ccccc2c1N 1.26, CC(C)Cc1nnc(NC(=O)CSc2ncn[nH]2)s1 -1.25, O=C(CSc1nnc(Cc2cc(=O)[nH]c(=O)[nH]2)n1-c1ccc(Cl)cc1)c1ccccc1 -1.09, CCN(CC)c1ccc2cc(C(=O)O)c(=O)oc2c1 1.12, O=C(CSc1nnc2c(n1)[nH]c1ccccc12)c1ccc(Br)cc1 1.22, c1ccc(CN2CCN(c3nnc(Cc4cccnc4)c4ccccc34)CC2)cc1 1.04, CCNC(=O)CC1C(=O)N(c2ccc(F)cc2)C(=O)N1CCC(C)C (stereo not given) 1.24, O=C(ON=C1CCCC1)c1sc2ccccc2c1Cl -1.7, Cc1ccc(N2C(=O)c3n[nH]c(C)c3C2c2cccs2)cc1 (stereo not given) 1.21, CCOc1ccc(S(=O)(=O)n2c(C)nc3ccccc32)cc1 -1.6, Cc1ccc(-c2nc3ccccc3n3cc4c(=O)n(C)c(=O)n(C)c4c23)cc1 -1.32, Cn1c(=O)c(=O)n(C)c2cc(S(=O)(=O)N3CCC(C(N)=O)CC3)ccc21 -1.21, CCOC(=O)N1CCN(c2c(NC3CCCCCC3)c(=O)c2=O)CC1 -1.07, O=c1c(O)c(-c2ccc3c(c2)OCO3)oc2ccccc12 1, O=C(Nc1ccc2nc3n(c(=O)c2c1)CCCCC3)C(=O)N1CCOCC1 1.01, CN(CC(=O)O)S(=O)(=O)c1cccc2cccnc12 -1.07

Fold change, active:
CCOC(=O)CCCSc1nc2sc(C)c(C)c2c(=O)[nH]1 -3.49, COc1ccc2cc(S(=O)(=O)c3ccc(Cl)cc3)c(=O)oc2c1 -2.33, Cc1cc(C)cc(N(CC(=O)NCc2cccs2)S(=O)(=O)c2c(C)[nH]c(=O)[nH]c2=O)c1 -2.11, CC(C)n1cnc2cc(NCc3ccncc3)ccc21 -2.71, COc1ccccc1Nc1nc(N)nc(CN2CCN(C)CC2)n1 -3.68

outcome, inactive:
O=C(O)Cn1c(O)c(C2=c3ccccc3=NC2=O)sc1=S

outcome, active:
Cc1ccccc1Nc1c(-c2ccccc2O)nc2cnccn12

— PubChem BioAssay AID1259240 (Keith Lab, Institute of Cancer Science, University of …, 2017)
